Reference: PubChem BioAssay (Tox21)
Where “and” joins values, the source holds several entries; their conditions need not be identical. Equal values may be shown once. Results filed as inconclusive are left out. Calls of active or inactive are those of the source. Unless noted, calls come from the whole dose curve; as a rule, active = well fitted curve in the direction sought with a large enough effect in the repeat runs; inconclusive = weak or mixed curves; inactive = no such curve, though single readings can be large; an effect the other way counts as inactive or inconclusive.

Legend:
[1] = qHTS assay for small molecule agonists of the p53 signaling pathway (AID 651631; calls by dose curve; note: nearly all actives have a fitted effect of over 15% in size; note: potency is the fitted concentration of half-maximal effect)
How it was run: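 p53RE-bla HCT-116 cells; compounds 16 h, 37 °C; LiveBLAzer B/G FRET substrate 2 h RT; fluorescence intensity read-out, qHTS format.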

[2] = qHTS assay for small molecules that induce genotoxicity in human embryonic kidney cells expressing luciferase-tagged ATAD5 (AID 651632); note: nearly all actives have a fitted effect of over 15% in size
How it was run: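 Concentration-response screen for ATAD5 upregulation in HEK293T luciferase reporter cells; 16 hr treatment at 37C, then luminescence after 30 min with Amplite at room temperature.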

[3] = qHTS assay for small molecule agonists of the p53 signaling pathway - cell viability (AID 651633; calls by dose curve; note: nearly all actives have a fitted effect of over 30% in size; note: potency is the fitted concentration of half-maximal effect)
How it was run: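 Viability counter-read: CellTiter-Glo luminescence (30 min, room temperature) in the same p53RE-bla plates. These plates had been exposed to compounds for 16 h at 37 C.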

[4] = qHTS assay for small molecules that induce genotoxicity in human embryonic kidney cells expressing luciferase-tagged ATAD5 - cell viability (AID 651634; calls by dose curve; note: nearly all actives have a fitted effect of over 25% in size; note: potency is the fitted concentration of half-maximal effect)
How it was run: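 15.5 hr compound or vehicle exposure of HEK293T cells expressing luciferase-tagged ATAD5 at 37C; live-cell protease activity is read by fluorescence after 30 min of CellTiter-Fluor.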

[5] = qHTS assay for small molecule disruptors of the mitochondrial membrane potential - cell viability (AID 720634; calls by dose curve;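 note: human HepG2 liver cancer cells; series mostly up to about 83 µM; nearly all actives have a fitted effect of over 20% in size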)
How it was run: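 In this qHTS format, HepG2 cells plated overnight were pinned with compound, incubated 1 hr, and assayed for ATP luminescence with CellTiter-Glo after m-MPI dye addition.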

[6] = qHTS assay to test for compound auto fluorescence at 590 nm (red) in HepG2 cells (AID 720674)
How it was run: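 1 hr compound incubation on HepG2 cells, 37 C, 5% CO2; plate read ex 540 nm / em 590 nm; intensities reported as Rose Bengal sodium equivalents.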

[7] = qHTS assay to test for compound auto fluorescence at 535 nm (green) in HepG2 cells (AID 720675)
[8] = qHTS assay to test for compound auto fluorescence at 460 nm (blue) in HEK293 cells (AID 720678)
How it was run: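 HEK293, 2,000 cells/well, 10% dialyzed FBS; attach 4-5 hr 37C; pin compound or DMSO; o/n 37C/5% CO2; fluorescence 405/460 nm; triamterene-equivalent units.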

[9] = qHTS assay to test for compound auto fluorescence at 590 nm (red) in HEK293 cells (AID 720679)
How it was run: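 Intensity at 540nm excitation and 590nm emission is reported as Rose Bengal sodium-equivalent autofluorescence. Measurements followed overnight exposure (37C, 5% CO2) of HEK293 cells, 2,000 per well, to 23 nL compound.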

[10] = qHTS assay for small molecule disruptors of the mitochondrial membrane potential (AID 720635); note: potency is the fitted concentration of half-maximal effect
How it was run: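 Mitochondrial membrane potential tracked with Mito-MPS dye, red aggregates (ex 540/em 590 nm) against green monomers (ex 490/em 535 nm). Compound treatment 1 hr at 37C, dye 30 min in HepG2.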

Measured: Potency

COC(=O)c1ccccc1S(=O)(=O)NC(=O)Nc1nc(C)nc(OC)n1
inactive: [1] | [2] | [3] | [4] | [5] | [6] | [7] | [8] | [9]

OCC(Br)CBr (stereo unspecified)
inactive: [1] | [2] | [3] | [4] | [5] | [6] | [7] | [8] | [9]

C=Cc1cccc(CCl)c1
inactive: [1] | [2] | [3] | [4] | [5] | [10] | [6] | [7] | [9]

CCCCON=O
inactive: [1] | [2] | [3] | [4] | [5] | [6] | [7] | [8] | [9]

C=CC(=C)C
inactive: [1] | [2] | [3] | [4] | [5] | [6] | [7] | [8] | [9]

CCC1COC(Cn2cncn2)(c2ccc(Cl)cc2Cl)O1 (stereo unspecified)
inactive: [1] | [2] | [3] | [4] | [5] | [6] | [7] | [8] | [9]

CCN(CC)Cc1nccn1-c1ccc([N+](=O)[O-])cc1C(=O)c1ccccc1Cl
inactive: [1] | [2] | [3] | [4] | [5] | [10] | [6] | [7] | [8] | [9]

N#CCCl
inactive: [1] | [2] | [3] | [4] | [5] | [10] | [6] | [7] | [9]

Cc1cccc(Cc2cnc[nH]2)c1C
inactive: [1] | [2] | [3] | [4] | [5] | [10] | [6] | [7] | [8] | [9]

[Cl][Hg][c]1ccccc1
active: [1] 6.11 µM | [3] 1.93 µM | [4] 19.3 µM | [10] 6.11 µM
inactive: [2] | [6] | [7] | [8] | [9]

CC(C)(C)c1ccc(OP(=O)(Oc2ccccc2)Oc2ccccc2)cc1
active: [10] 9.75 µM
inactive: [1] | [2] | [3] | [4] | [6] | [7] | [8] | [9]

CCC(C)Br (stereo unspecified)
inactive: [1] | [2] | [3] | [4] | [5] | [6] | [7] | [8] | [9]

COc1ccc2c3c1O[C@H]1[C@H](O)CC[C@H]4[C@@H](C2)N(C)CC[C@@]341
inactive: [1] | [2] | [3] | [4] | [5] | [10] | [7] | [9]

ClC1=C(Cl)[C@]2(Cl)[C@@H]3[C@H]4C[C@H]([C@@H]5O[C@H]45)[C@@H]3[C@@]1(Cl)C2(Cl)Cl
active: [10] 16.8 µM and 19.3 µM
inactive: [1] | [2] | [3] | [4] | [5] | [6] | [7] | [8] | [9]

O=C(Cl)c1ccccc1F
inactive: [1] | [2] | [3] | [4] | [5] | [10] | [7] | [9]

CC(=O)C(Cl)C(=O)N(C)C (stereo unspecified)
inactive: [1] | [2] | [3] | [4] | [5] | [6] | [7] | [8] | [9]

O=C(NC(=O)c1ccccc1Cl)Nc1ccc(OC(F)(F)F)cc1
inactive: [1] | [2] | [3] | [4] | [5] | [10] | [6] | [7] | [9]

C=CCBr
inactive: [1] | [2] | [3] | [4] | [5] | [6] | [7] | [9]

C[C@H]1[C@H](c2ccc(Cl)cc2)SC(=O)N1C(=O)NC1CCCCC1
inactive: [1] | [2] | [3] | [4] | [7] | [8] | [9]
active: [10] 15.4 µM

CCOP(=S)(NC(C)C)Oc1ccccc1C(=O)OC(C)C (stereo unspecified)
active: [10] 27.3 µM
inactive: [1] | [2] | [3] | [4] | [6] | [7] | [9]

NC(=O)C(Cl)Cl
inactive: [1] | [2] | [3] | [4] | [5] | [10] | [6] | [7] | [8] | [9]

CNC(=O)Oc1cc(C)cc(C(C)C)c1
inactive: [1] | [2] | [3] | [4] | [5] | [6] | [7] | [8] | [9]

CCCCC(CC)COC(=O)OOC(C)(C)C (stereo unspecified)
inactive: [1] | [2] | [3] | [4] | [5] | [6] | [7] | [8] | [9]
